# ChEMBL document CHEMBL3988442, “University of Dundee, Small-Polar-MMV Screening Library” (2021)
# For some of these results: Potency and affinity values are given separately.
# Legend:
# Parameters in all cases: scale not given: direction of the effect not stated beside the values
# [1] = target: Protein translocase subunit SecA (Escherichia coli (strain K12)) (UniProt P10408); experiment: Assay to Identify E. coli SecA ATPase Inhibitors; type: functional; settings: 30 µM
# [2] = target: T1, Ubiquitin-activating enzyme e1, putative (Leishmania donovani (strain BPK282A1)) (UniProt E9BSI1); experiment: Leishmania donovani Ubiquitin Activating Enzyme (LdE1); type: functional; settings: 30 µM
# T1 sequence (whole entry): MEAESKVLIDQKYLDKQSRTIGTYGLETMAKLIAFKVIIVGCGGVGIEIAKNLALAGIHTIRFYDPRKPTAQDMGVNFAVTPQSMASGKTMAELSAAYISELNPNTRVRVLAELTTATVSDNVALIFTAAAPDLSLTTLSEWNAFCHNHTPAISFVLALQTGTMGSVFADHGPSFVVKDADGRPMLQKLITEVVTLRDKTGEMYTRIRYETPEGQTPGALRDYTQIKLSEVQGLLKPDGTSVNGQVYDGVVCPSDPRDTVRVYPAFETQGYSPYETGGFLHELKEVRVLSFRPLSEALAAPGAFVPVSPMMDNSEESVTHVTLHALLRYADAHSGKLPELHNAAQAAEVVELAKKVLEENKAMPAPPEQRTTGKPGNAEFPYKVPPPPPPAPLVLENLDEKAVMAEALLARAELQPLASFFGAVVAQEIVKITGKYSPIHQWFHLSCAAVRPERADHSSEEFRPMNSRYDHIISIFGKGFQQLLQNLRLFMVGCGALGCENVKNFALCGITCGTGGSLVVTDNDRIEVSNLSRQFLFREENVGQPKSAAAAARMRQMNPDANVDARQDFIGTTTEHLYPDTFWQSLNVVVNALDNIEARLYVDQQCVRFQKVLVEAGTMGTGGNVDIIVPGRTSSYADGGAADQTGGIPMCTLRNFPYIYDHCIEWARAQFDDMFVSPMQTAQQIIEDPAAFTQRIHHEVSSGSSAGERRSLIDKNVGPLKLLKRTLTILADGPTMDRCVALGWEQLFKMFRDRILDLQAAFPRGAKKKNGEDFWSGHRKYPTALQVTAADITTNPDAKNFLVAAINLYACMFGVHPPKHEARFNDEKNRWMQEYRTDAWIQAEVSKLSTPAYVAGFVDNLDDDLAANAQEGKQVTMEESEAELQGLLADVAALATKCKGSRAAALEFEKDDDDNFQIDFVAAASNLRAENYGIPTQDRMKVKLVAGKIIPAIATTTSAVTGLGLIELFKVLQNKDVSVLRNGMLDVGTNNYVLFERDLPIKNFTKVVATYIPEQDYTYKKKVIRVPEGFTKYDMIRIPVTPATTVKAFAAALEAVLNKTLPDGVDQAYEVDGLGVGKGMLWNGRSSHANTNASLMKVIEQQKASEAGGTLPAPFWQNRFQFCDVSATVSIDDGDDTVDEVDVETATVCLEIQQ
# [3] = target: AMP-activated protein kinase, AMPK (Homo sapiens) (UniProt P54646+O43741+P54619+Q9UGJ0+Q9Y478+Q13131+Q9UGI9); experiment: AMP-dependent Kinase enzyme assay. An in vitro enzyme assay that detects ADP turnover that is directly proportional to AMPK activity. This uses naive AMPK that is activated during the assay with MK-8722; type: functional; settings: 30 µM
# [4] = target: Sialic acid-binding Ig-like lectin 9 (Homo sapiens) (UniProt Q9Y336); experiment: Hs-Siglec9 ALPHAscreen SOP 20170721; settings: 10 µM
# Sequence of Sialic acid-binding Ig-like lectin 9 (Homo sapiens) (Q9Y336 whole entry): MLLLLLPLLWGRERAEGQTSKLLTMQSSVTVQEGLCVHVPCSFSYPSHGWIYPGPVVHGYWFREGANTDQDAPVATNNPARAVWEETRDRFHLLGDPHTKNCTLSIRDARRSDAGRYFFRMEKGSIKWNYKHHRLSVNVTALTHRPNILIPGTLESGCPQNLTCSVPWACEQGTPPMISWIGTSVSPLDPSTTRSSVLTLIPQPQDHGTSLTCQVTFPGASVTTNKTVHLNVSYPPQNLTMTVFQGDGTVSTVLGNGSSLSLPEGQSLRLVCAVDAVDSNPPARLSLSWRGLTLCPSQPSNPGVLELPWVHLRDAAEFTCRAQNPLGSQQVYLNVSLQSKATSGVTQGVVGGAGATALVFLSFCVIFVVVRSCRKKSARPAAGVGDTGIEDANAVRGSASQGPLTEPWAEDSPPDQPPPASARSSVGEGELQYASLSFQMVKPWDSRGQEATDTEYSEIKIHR
# Trypanosoma cruzi = experiment: Trypanosoma cruzi phosphomannomutase and mannose-1-phosphate guanylyltransferase assay; type: functional; settings: 10 µM
# [5] = target: T2, Arginase-2, mitochondrial (Homo sapiens) (UniProt P78540); experiment: in vitro enzyme assay to detect the production of urea directly proportional to the activity of Arginase II; type: functional; settings: 33.3 µM; also: in the data most compounds retested in dose-response had high values
# T2 sequence (whole entry): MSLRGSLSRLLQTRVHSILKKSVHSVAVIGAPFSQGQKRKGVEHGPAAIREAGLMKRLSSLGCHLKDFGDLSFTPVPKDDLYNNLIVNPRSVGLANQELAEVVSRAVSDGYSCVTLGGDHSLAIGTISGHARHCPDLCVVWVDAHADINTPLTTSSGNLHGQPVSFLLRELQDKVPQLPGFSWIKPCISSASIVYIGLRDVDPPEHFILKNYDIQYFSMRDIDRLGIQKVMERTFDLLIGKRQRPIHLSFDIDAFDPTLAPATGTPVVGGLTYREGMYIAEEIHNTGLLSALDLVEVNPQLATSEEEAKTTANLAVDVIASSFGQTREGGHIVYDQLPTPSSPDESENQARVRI
# [6] = target: T3, Proteasome subunit beta (Trypanosoma cruzi) (UniProt O96673); experiment: Trypanosoma cruzi proteasome chymotrypsin-like activity (TcProtChymo) assay.; also: in the data most compounds retested in dose-response had high values; type: functional; settings: 9.37 µM
# T3 sequence (whole entry): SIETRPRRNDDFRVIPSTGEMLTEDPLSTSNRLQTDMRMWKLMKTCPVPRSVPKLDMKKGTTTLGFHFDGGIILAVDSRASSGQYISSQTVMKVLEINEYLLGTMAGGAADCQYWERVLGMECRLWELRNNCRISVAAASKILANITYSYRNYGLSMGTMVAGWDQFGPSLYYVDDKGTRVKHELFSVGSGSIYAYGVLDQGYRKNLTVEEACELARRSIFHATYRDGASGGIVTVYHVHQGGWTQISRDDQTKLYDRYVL
# Homo sapiens = species: Homo sapiens; experiment: To identify inhibition of the IFN signalling (Jak-Stat) pathway via expression of an eGFP reporter gene under the control of an IFN-stimulated response element (ISRE) containing MxA promoter.; type: functional; settings: 30 µM
# [7] = target: T4, Tyrosyl-tRNA synthetase, putative (Trypanosoma cruzi (strain CL Brener)) (UniProt Q4DSP6); experiment: Trypanosoma cruzi tyrosyl tRNA synthetase (TcYRS) _High Tyrosine SOP; type: functional; settings: 30 µM; also: in the data most compounds retested in dose-response had high values
# T4 sequence (whole entry): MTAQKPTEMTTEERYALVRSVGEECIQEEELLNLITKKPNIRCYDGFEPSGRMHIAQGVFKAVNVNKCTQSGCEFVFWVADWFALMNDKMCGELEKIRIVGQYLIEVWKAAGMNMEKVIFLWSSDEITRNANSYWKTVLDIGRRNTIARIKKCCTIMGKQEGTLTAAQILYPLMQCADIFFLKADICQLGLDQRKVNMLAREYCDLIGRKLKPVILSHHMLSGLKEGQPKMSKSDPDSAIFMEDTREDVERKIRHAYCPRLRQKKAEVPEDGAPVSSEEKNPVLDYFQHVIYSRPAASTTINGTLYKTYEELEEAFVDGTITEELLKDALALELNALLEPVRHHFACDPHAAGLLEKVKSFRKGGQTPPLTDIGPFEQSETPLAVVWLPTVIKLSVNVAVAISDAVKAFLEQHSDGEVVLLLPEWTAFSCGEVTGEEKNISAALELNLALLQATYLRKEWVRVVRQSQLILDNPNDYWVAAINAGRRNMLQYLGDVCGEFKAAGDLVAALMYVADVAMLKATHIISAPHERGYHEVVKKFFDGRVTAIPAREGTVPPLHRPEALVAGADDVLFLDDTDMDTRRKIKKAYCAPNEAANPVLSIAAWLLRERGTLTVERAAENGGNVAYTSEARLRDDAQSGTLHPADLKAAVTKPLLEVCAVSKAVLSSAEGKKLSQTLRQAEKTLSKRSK
# [8] = target: T4, Tyrosyl-tRNA synthetase, putative (Trypanosoma cruzi (strain CL Brener)); experiment: Trypanosoma cruzi tyrosyl tRNA synthetase (TcYRS) SOP; type: functional; settings: 30 µM
# [9] = target: Chromo domain-containing protein 1 (Saccharomyces cerevisiae (strain ATCC 204508 / S288c) (Baker's yeast)) (UniProt P32657); experiment: ScCHD-1 Enzyme Inhibition Assay; type: functional; settings: 30 µM; also: in the data most compounds retested in dose-response had high values
# Sequence of Chromo domain-containing protein 1 (Saccharomyces cerevisiae (strain ATCC 204508 / S288c) (Baker's yeast)) (P32657 whole entry, the tested form may be a part): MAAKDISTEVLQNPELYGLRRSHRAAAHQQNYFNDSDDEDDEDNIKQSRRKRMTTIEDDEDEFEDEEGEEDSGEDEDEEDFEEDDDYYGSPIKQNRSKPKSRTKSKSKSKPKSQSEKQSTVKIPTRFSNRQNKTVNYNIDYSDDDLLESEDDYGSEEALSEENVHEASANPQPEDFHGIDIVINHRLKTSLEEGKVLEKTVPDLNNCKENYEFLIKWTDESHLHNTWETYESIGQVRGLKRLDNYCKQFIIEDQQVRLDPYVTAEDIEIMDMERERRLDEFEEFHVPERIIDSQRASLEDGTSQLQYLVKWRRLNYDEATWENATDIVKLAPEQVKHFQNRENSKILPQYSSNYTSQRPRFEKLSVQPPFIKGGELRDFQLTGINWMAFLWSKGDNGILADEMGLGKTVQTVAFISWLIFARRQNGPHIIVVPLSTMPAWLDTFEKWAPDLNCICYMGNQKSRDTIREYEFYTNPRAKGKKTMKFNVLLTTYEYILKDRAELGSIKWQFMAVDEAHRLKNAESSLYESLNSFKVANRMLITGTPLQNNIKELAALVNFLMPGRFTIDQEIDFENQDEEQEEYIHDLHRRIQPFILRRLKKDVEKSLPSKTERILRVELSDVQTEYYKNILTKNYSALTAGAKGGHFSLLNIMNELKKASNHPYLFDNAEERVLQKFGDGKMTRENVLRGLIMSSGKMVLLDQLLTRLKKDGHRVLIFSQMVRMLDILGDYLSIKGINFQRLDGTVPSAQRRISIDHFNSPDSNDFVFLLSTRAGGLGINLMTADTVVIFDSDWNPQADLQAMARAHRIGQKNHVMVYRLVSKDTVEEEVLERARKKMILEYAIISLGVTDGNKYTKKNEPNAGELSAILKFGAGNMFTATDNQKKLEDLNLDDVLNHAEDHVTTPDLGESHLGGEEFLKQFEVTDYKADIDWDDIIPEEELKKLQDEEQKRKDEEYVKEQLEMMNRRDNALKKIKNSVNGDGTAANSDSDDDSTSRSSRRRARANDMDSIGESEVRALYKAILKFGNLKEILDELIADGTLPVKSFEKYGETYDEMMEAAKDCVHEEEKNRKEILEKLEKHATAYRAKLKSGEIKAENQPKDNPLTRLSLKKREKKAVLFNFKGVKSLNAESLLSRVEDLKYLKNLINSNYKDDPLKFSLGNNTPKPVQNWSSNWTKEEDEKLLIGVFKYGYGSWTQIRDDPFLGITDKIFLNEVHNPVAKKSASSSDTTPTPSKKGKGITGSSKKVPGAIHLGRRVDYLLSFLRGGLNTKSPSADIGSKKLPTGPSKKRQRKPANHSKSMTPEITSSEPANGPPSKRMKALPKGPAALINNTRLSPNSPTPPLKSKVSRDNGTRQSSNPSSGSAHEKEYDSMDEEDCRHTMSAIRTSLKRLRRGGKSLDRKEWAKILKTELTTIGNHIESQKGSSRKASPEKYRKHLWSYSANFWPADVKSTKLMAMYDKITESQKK
# Sequence of Protein translocase subunit SecA (Escherichia coli (strain K12)) (P10408 whole entry): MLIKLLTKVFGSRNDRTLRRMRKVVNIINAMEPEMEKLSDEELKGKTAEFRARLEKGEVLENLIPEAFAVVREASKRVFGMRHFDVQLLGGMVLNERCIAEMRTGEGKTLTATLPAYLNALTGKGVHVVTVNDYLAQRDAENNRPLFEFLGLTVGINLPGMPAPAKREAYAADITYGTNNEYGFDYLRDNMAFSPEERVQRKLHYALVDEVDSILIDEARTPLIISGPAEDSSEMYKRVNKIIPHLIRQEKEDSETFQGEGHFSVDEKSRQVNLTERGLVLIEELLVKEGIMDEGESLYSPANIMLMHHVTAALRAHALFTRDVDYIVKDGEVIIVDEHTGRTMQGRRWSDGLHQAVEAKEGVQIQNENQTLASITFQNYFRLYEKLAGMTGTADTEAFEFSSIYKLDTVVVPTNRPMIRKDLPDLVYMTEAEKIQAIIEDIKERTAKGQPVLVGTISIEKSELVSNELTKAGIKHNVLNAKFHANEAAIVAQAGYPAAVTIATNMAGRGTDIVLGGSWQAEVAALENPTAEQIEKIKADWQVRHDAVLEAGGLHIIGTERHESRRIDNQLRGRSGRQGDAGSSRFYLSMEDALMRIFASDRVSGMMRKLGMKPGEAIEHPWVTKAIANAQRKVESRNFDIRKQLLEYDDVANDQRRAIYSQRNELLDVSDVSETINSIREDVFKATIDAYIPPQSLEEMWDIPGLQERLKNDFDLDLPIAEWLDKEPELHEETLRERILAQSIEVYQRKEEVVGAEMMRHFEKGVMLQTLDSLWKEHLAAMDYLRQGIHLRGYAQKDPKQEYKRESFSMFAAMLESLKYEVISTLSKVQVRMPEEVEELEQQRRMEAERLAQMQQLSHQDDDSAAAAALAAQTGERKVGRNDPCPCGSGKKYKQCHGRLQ
Structure (SMILES),Percent Effect [1] [%],Percent Effect [2] [%],Percent Effect [3] [%],Percent Effect [4] [%],Percent Effect (Trypanosoma cruzi) [%],Percent Effect [5] [%],Percent Effect [6] [%],Percent Effect (Homo sapiens) [%],Percent Effect [7] [%],Percent Effect [8] [%],Percent Effect [9] [%]
CC(C)(C)c1nnc(CN2CCCC2c2noc(C3CC3)n2)o1 (stereo not given),0.285,8.11,0.0576,-0.506,2.32,-0.554,8.08,-8.49,10.9,28.1,-6.45
COCC1CC2(CCN(C(=O)c3cccc(C)c3)CC2)CO1 (stereo not given),-0.162,5.2,3.05,6.28,-1.68,-1.94,1.74,-8.87,-3.17,-3.85,-5.05
CCc1noc(CNc2ccc(F)cc2OCC2CC2)n1,0.992,18.9,-7.79,18.2,-1.54,7.14,9.83,10.8,1.59,12.2,-3.79
Cn1cnnc1C1CCCN(C(=O)NCc2cc[nH]n2)C1 (stereo not given),-1.36,18.4,-12.9,-7.02,4.01,-2.16,9.05,4.39,6.4,18.5,-8.86
O=C(CC1CC1)NCc1cc(=O)n2c(n1)CN(Cc1ccoc1)CCC2,-2.92,-11,-1.08,0.919,7.34,-1.2,18.9,4.85,3.12,6.17,-3.77
COc1ccc2c(c1)C1(CCN(Cc3ccncc3)CC1)N(C)CC2,-3.01,7.79,2.38,7.8,-3.06,0.645,14.4,-6.76,0,3.85,-8.34
O=C(COC[C@H]1CC[C@H]2[C@H](CCN2c2ncccn2)O1)N1CCCC1,-2.35,24.7,-1.6,1.45,0,-1.2,7.62,13.1,5.21,13.6,-1.93
CSCC(C)(O)CNC(=O)c1cc(Br)ccc1Cl (stereo not given),-6.56,2.74,-10.3,29.6,9.01,-4.54,18.1,10.3,3.23,17.5,34.8
Cc1oc(C(=O)O)cc1S(=O)(=O)Nc1ccc(Cl)c(F)c1,-4.46,0,1.91,3.7,-5.24,2.85,-2.2,27.1,-2.91,-4.88,-4.31
CCCc1cc(C(=O)N(C)Cc2cnc3ccccc3n2)n(C)n1,-7.11,5.2,2.82,6.76,2.06,11,8.82,7.96,7.53,11.1,2.1
CCOC(=O)CNC(=O)N1CCN(c2ncccn2)CC1,-2.75,7.79,-0.383,6.61,4.03,-13.8,9.65,14.3,5.38,13.6,-4.38
Cc1ccccc1C1CCCN1C(=O)CN1CC2(CCNCC2)OC1=O (stereo not given),-4.66,8.11,-3.53,12.1,6.76,0,13.1,-1.19,4.76,9.76,87.8
N#Cc1cccnc1NCCNC(=O)N1CCCSCC1,-3.35,2.7,-4.19,3.38,8.11,-2.38,14.3,-19.3,3.7,12.2,-6.59
O=S1(=O)COCCN1Cc1ccc(Cl)c(F)c1,0.108,16.2,-3.31,17.6,3.28,2.38,14.7,0.549,5.82,14.6,-5.23
O=S(=O)(NCC1(O)CCOc2ccccc21)c1cccs1 (stereo not given),-8.36,0,3.61,-4.67,-3.72,-0.455,5.86,8.26,1.07,5,0.9
CC[C@@H](CO)NC(=O)c1coc(COc2ccc(OC)cc2)n1,-3.54,10.8,-5.65,-1.14,-2.05,-0.744,5.58,-2.06,6.45,18.5,-1.77
CNC(=O)CS(=O)(=O)Cc1cc(Cl)c2c(c1)OCCCO2,-1.64,12.7,-5.11,-6.27,3.87,-2.66,7.62,-4.79,10.3,24.1,-6.28
CC(C)CS(=O)(=O)N1C[C@H]2C[C@H](C(=O)NCc3ccccc3)[C@@H](C1)O2,1.12,9.33,4.22,-2.68,-10,0.88,13.3,2.72,3.17,2.56,-5.74
O=S1(=O)CCN(Cc2cccnc2)[C@H]2CCN(c3ncccn3)CC[C@H]21,-8.77,-2.7,-0.0275,20.3,-3.91,-0.417,-2.62,16.4,3.96,-1.22,0.188
CS(=O)(=O)N1Cc2nccn2CC(Cn2ncccc2=O)C1 (stereo not given),-1.2,13.3,3.55,5.03,-5.79,-26,7.18,0.368,3.12,12.5,-4.85
